Consider 29 compounds from ChEMBL document CHEMBL4513216, “Probing the Open Global Health Chemical Diversity Library for Multistage-Active Starting Points for Next-Generation Antimalarials” (ACS Infect Dis, 2020).

About 2,100 (3.2%) of roughly 65,000 compounds showed an effect of 50% or more. The median lay at about -52%. The sample holds strong results, similar compounds and a random draw of the others, so the mix is not that of the screen.

The subject of the test is Plasmodium falciparum. As to the kind of experiment: Screen against P. falciparum Asexual Blood Stage (ABS), at 5uM. The class given is functional, Dd2. The note with it: tested at 5 uM.
In the case of `c1cncc(N2CCOCC3(CN(Cc4cccs4)CCO3)C2)c1` (centres undefined), the INHIBITION turned out to be -41%.
As to `Cn1ncc2c(NC3CCSC3)nc(-c3ccncc3)nc21` (centres undefined), the INHIBITION is 83.1%.
Take `O=C(N1CCCO1)[C@@]12CCO[C@@H]1CCN(Cc1ccccn1)C2`: the INHIBITION is given as -110%.
For the compound `Cc1cccc2cc(CN3CCCN4CCC[C@H]4C3)c(=O)[nH]c12`, the INHIBITION is -45.3%.
In the case of `COc1ccc(C(C)NCc2cscn2)cc1Cn1cccn1` (centres undefined), the INHIBITION is 71.6%.
In the case of `Cc1n[nH]c2c1C(c1ccc(Br)cc1)SCC(=O)N2` (centres undefined) it was -33.1%.
On to `Clc1cccc(C2CCN(c3ncnc4c3CCNC4)C2)c1` (centres undefined), for which the INHIBITION is reported as 79.6%.
In the case of `CO[C@@H]1CCN(S(=O)(=O)N(C)C)[C@@H]2CN(Cc3cccnc3)C[C@@H]21`, the INHIBITION is on record as -88.2%.
On to `Cc1n[nH]cc1C(=O)NCc1cccnc1N1CCc2ccccc2C1`, for which the INHIBITION was found to be 75.3%.
In the case of `O=C(c1ccc[nH]1)N1CCC2(CCCN2Cc2cccnc2)CC1` it was -9.26%; in that of `COc1cccc(OCC(=O)N2CCCSCC2CN2CCOCC2)c1` (centres undefined), -105%; in that of `Cc1noc(C)c1CN1CCOC2(CCCN(c3nccs3)C2)C1` (centres undefined), -36.8%.
As for `O=C1CC2(CCN(Cc3ccoc3)C2)CN1c1cncnc1` (centres undefined), the INHIBITION is -51.3%.
Regarding `COCCN1C[C@@H]2[C@@H](OC)CCN(Cc3ccncc3)[C@@H]2C1`, the INHIBITION is reported as 24.3%.
Next, `Cc1ccc(C)c(N2CCN(CC3(O)CCNC3)CC2)c1` (centres undefined): 85.9%; `CCC(C)Oc1ccc(CNCCc2c[nH]cn2)cc1Cl` (centres undefined): 91.9%; `Cc1sc2nc(CCN)nc(N3CCC(N4CCCC4)CC3)c2c1C`: 84.3%.
For the compound `CCn1cc(NC(=O)N2CCN(C(=O)Oc3ccccc3)CC2)cn1`, the INHIBITION was -56.8%.
Next, `Cc1ncsc1CN1C[C@H](OCc2ccncc2)[C@H]2OCCC[C@H]21`: -47.7%; `O=C1N(Cc2ccc(F)c(F)c2)CCCC1(O)CNCC1CCCCC1` (centres undefined): 74.1%; `Cc1ccc(CN2C[C@@H]3CN(c4ncccn4)C[C@@H]3C2)cc1`: -62.8%.
Consider `COCCN1C[C@@H]2[C@@H](OC)CCN(C(=O)Cc3ccsc3)[C@@H]2C1`, for which the INHIBITION is given as 19.2%.
Take `Cn1cc(CN2C[C@H]3CCC[C@@H](CNc4ncccn4)[C@H]3C2)cn1`: the INHIBITION is -87.3%.
Turning to `CN1CCN(Cc2ccoc2)Cc2cccnc21`, the INHIBITION was -116%.
Next, `COCCn1ccc2c(C(=O)NC3CN4CCC3CC4)cccc21` (centres undefined): -19.8%; `Cc1ccc(CN2CCC3(CC2)CC3CN(C)Cc2cccnc2)o1` (centres undefined): 70.8%; `CNC(=O)CN1CCOCC2(CCCN(Cc3cccnc3)C2)C1` (centres undefined): -8.58%.
Regarding `CCc1[nH]c2c(CNc3cc(C)nc(NC)n3)cc(C)cc2c1C`, the INHIBITION is recorded as 85.1%.
Next, `COc1ccnc(N2C[C@H]3CC[C@@H](C2)N(CC2CC2)C3)n1`: 4.16%.
